Laboratory results taken from PubChem BioAssay AID1259343 (VanderVen Lab, College of Veterinary Medicine, Cornell …, 2017).
Out of some 6,200 compounds screened, about 2,900 (47%) were called active. So high a share suggests a set chosen from earlier hits. Some of the results follow. Values without a mark were called inactive. Rule as the data show it: active = inhibition above about 50%; inactive = the rest.

test: Mycobacterium tuberculosis growth inhibition, primary screen (AID 1259343); conditions: inhibition: at 10 µM, stronger effect = higher value; outcome: 10 uM

| SMILES | inhibition |
| --- | --- |
| CCOc1ccc(C2C(c3nc4ccccc4s3)=C(O)C(=O)N2c2cc(C)on2)cc1OC (centres undefined) | 46.5% |
| COc1ccccc1OCCCOc1ccc(F)cc1 | 35.7% |
| Cc1cccc(-c2nc3c(NCc4ccccc4)nccc3[nH]2)c1 | 68.2% (active) |
| COCCCNC(=O)c1nn(-c2ccc(F)cc2)c2ncccc12 | 42.3% |
| CCCC1C=CCN1C(=O)c1cc(COc2ccc(C(C)=O)cc2)on1 (centres undefined) | 75.2% (active) |
| OC1(c2ccccc2)CC(=NC2=NN(c3ccccc3)CC2)C=C1c1ccccc1 (centres undefined) | 84% (active) |
| CCOc1ccc(Br)cc1S(=O)(=O)Oc1cccc2c1OC(C)(C)C2 | 23.4% |
| CC(C)(C)c1nnc2sc(SCC(=O)NCC3CCCCC3)nn2c1=O | 73.1% (active) |
| Cc1cc(N)n(-c2cc(C(F)(F)F)ccc2Cl)n1 | 0.14% |
| CN(Cc1ccccc1)Cc1cc(C(=O)NCc2cccc(F)c2F)no1 | 38.5% |
| Oc1ccc(N=Nc2nn[nH]n2)c(O)c1 | 61.7% (active) |
| CC1(Cc2ccccc2Cl)C(=O)Nc2c(Cl)ccc(Cl)c21 (centres undefined) | 20.4% |
| CCc1cc(C(=O)O)c(NC(=O)c2ccccc2C)s1 | 18.1% |
| Nc1cccc2c([N+](=O)[O-])cccc12 | 8.31% |
| COc1ccc(Oc2ccc(CNCc3ccc(C)s3)cn2)cc1 | 78.2% (active) |
| FC(F)(F)c1ccc2c(c1)Oc1sc(Cl)cc1NC2=S | 92% (active) |
| Cc1nc(-c2cccs2)cc([C@H]2CN3CC[C@H]2C[C@@H]3CNC(=O)Nc2cccc(C(F)(F)F)c2)n1 | 53.2% (active) |
| Nc1ncc(Cc2cc(Cl)ccc2Cl)s1 | -17.2% |
| CC1CCc2c(sc3nc[nH]c(=S)c23)C1 (centres undefined) | 2.8% |
| CN(Cc1ccc(Br)s1)C(=O)c1ccccc1O | 89.5% (active) |
| COCC(=O)Nc1ccc(Oc2cccc(C)c2)cc1 | 76.6% (active) |
| O=S(=O)(Nc1ccccc1Br)c1ccc(Br)s1 | 83.3% (active) |
| Cc1ccc(CN(C)CC(=O)Nc2cc(Cl)ccc2C#N)cc1 | -19.5% |
| CSCCCNC(=O)c1ccc(-c2ccc(F)cc2)s1 | 2.44% |
| N#Cc1ccc(CNc2ccccc2Br)cc1 | 49.2% |
| c1ccc(CCNc2nc(-c3ccco3)nc3ccccc23)cc1 | 8.49% |

| SMILES | inhibition |
| --- | --- |
| COc1ccc(NC(=O)N2CCCC(C(=O)c3sccc3C)C2)cc1OC (centres undefined) | 23.7% |
| CN(Cc1ccc(C#N)cc1)C(=O)CCc1ccc(C(C)(C)C)cc1 | 74.3% (active) |
| COc1ccc(C(=O)COC(=O)c2ccccc2[N+](=O)[O-])cc1OC | -15.5% |
| C=CCN=c1scc(-c2ccc(C)cc2)n1N=Cc1ccc(F)cc1 | -4.92% |
| COc1ccc(C(=O)N2CCOC(CCc3ccccc3)C2)cc1F (centres undefined) | 57.4% (active) |
| O=S(=O)(/C=C/c1ccccc1)Nc1ccccc1C(F)(F)F | 78.4% (active) |
| COc1cccc(Nc2ccc3c(-c4ccccc4)noc3n2)c1OC | 70.1% (active) |
| O=C(NCC1CCCC1)c1csc(Br)c1 | 95.4% (active) |
| Cc1ccc(-n2cc(CNCCc3ncc(C)[nH]3)c(-c3ccc(F)cc3)n2)cc1 | 93% (active) |
| C=CCNC(=S)Nc1ccc(Cl)cc1F | 35.1% |
| CCCC(C)c1nnc(NC(=O)c2cnc(-c3ccccn3)nc2)s1 (centres undefined) | -2.11% |
| Cc1cccc(Cn2c(SC(C)C)nc3c2c(=O)n(C)c(=O)n3C)c1 | 81.2% (active) |
| CCN1C(=Cc2cc(C)[n+](C3CCCCC3)c(C)c2)Sc2ccccc21 | -19.4% |
| O=C(CN1CCc2ccccc2C1)NCC1CCN(c2ccccc2)C1 (centres undefined) | 91.3% (active) |
| N#Cc1nc(C2CC2)oc1N1CCN(C(=O)Nc2ccccc2)CC1 | 21.4% |
| Fc1ccc(CN2CCN(c3cc(Oc4ccc(F)cc4Cl)ncn3)CC2)cc1 | 39.7% |
| Cc1cc(C)c(S(=O)(=O)NC(C)c2ccccc2)c(C)c1 (centres undefined) | 9.74% |
| Cc1nc(C)c(-c2ccc(SCc3c(F)cccc3Cl)nn2)s1 | 69.8% (active) |
| O=C(NN=CC(Br)=Cc1ccccc1)c1cnccn1 | -13.9% |
| Cn1nc2c(c1NC(=O)c1ccc(Cc3ccccc3)cc1)CCC2 | 83.6% (active) |
| Cc1ccc(N=C2NN=C(c3cc(F)ccc3F)CS2)c(C)c1 | 31.9% |
| CCCc1c(C(=O)O)c(C2CC2)nn1-c1ccc(OC)cc1 | 17.7% |
| O=C(c1cc(F)cc(F)c1)N1CCOC(COc2cccc(C(F)(F)F)c2)C1 (centres undefined) | 84.5% (active) |
| O=C(Nc1nc(OCC(F)(F)F)cnc1-c1ccc(Cl)cc1Cl)c1ccco1 | 64.5% (active) |
| Cc1ccc(OCc2ccc(C(F)(F)F)cc2)c(CO)n1 | 59.9% (active) |
| CCCCc1ccc(C(=O)O)nc1 | 40.9% |

| SMILES | inhibition |
| --- | --- |
| CC(=O)c1cccc(CN2CCC(C(=O)Nc3cccc(-c4cccc(F)c4)c3)CC2)c1 | 69% (active) |
| O=C(CSc1nnc(C23CC4CC(CC(C4)C2)C3)o1)N1CCCC1 | 45.1% |
| C/C(=N/OC(=O)c1ccc(-c2ccccc2)cc1)C(C)(C)C | 65.6% (active) |
| O=C1c2ccccc2C(=O)c2c1ccc(O)c2O | 101% (active) |
| Cc1c(C(=O)NCc2ccc(Cl)c(Cl)c2)sc(=O)n1CCc1ccccc1 | 35.6% |
| CCCCc1ccc(N=Cc2nc(/C=C/c3cccc([N+](=O)[O-])c3)oc2O)cc1 | 84.9% (active) |
| NS(=O)(=O)c1ccc2c(c1)CCN2Cc1cc(F)cc2c1OCOC2 | 3.61% |
| Cn1c(=O)c2c(S(C)=O)snc2n(C)c1=O (centres undefined) | 100% (active) |
| CS(=O)(=O)Nc1ccc([N+](=O)[O-])cc1Oc1ccccc1 | 24.9% |
| CCc1cc(=O)[nH]c(-n2nc(C)cc2NC(=O)Cc2ccc(OC)cc2)n1 | 101% (active) |
| Oc1ccc(NC(=S)Nc2ccc(OC(F)F)cc2)cc1 | 94.3% (active) |
| Cc1ccn2c(=O)nc(SCCc3ccccc3)nc2c1 | 88.3% (active) |
| CNC(=O)c1ccc(N(C)Cc2ccc(Cl)s2)nc1 | 18.8% |
| CC(=O)Oc1cccc2c1C(=O)c1c(OC(C)=O)cc(C(=O)O)cc1C2=O | 77.5% (active) |
| Cc1cc(OCC2CN(C(=O)COCc3ccccc3)CCO2)ccc1Cl (centres undefined) | 50.5% (active) |
| Cc1[nH]c(=S)sc1CC(=O)Nc1cccc(OCc2ccc(F)cc2)c1 | 38.9% |
| CCOc1cc(C=Nn2c(C)csc2=NC(C)C)ccc1O | 18.4% |
| COCCc1noc(C2CC2c2ccc(C)s2)n1 (centres undefined) | 90.7% (active) |
| O=C(NC1(c2ccccc2)CC1)c1cc(COc2cccc(C(F)(F)F)c2)on1 | 88.1% (active) |
| NC(=O)c1c(NC(=O)C2CCCCC2)sc2c1CCCC2 | -14.9% |
| COC(=O)c1ccc(NC(=O)CCc2ccncc2)cc1C | 92.8% (active) |
| Cc1ccc(C)c(COc2cccn3c(CCNC(=O)COCc4ccccc4)cnc23)c1 | 33.6% |
| CC1CCCN(Cc2csc(NC(=O)c3cccc(I)c3)n2)C1 (centres undefined) | 50.6% (active) |
| Clc1ccc2nc(NN=Cc3ccccn3)nc(-c3ccccc3)c2c1 | 92.1% (active) |
| Cc1cccc(-c2ncc(CNCCCc3ccccc3)cn2)c1 | 24.1% |
| O=C(NC1CCCC1)c1ccc(Br)o1 | -20.8% |

| SMILES | inhibition |
| --- | --- |
| CC1=CC(=NN=c2sc3ccccc3n2C)CC(C)(C)C1 | 95% (active) |
| CC(NS(=O)(=O)c1ccc(Cl)c(C(F)(F)F)c1)C1CC2CCC1C2 (centres undefined) | inactive |
| Nc1ccc2oc(=O)ccc2c1 | 77.1% (active) |
| O=S(=O)(CCCOc1ccc2c(c1)OCO2)NC1CCCCC1 | 99.2% (active) |
| Nc1ccc2oc(CCc3ccccc3)nc2c1 | 33% |
| N#Cc1ccc(S(=O)(=O)N2CCC(Cc3ccc(F)cc3)CC2)cc1 | 60.9% (active) |
| N=c1oc2c([N+](=O)[O-])cc(N3CCCCC3)cc2cc1-c1nc2ccccc2s1 | 5.54% |
| FC(F)(F)c1cccc(Cc2noc(CN3CCC(OCc4ccccn4)CC3)n2)c1 | 32% |
| CC1=NN(c2ccc(C(=O)N(C)Cc3ccccc3O)cc2)CC1 | 23.1% |
| Cc1cc(Cc2c(O)nc(N)[nH]c2=O)ccc1OC(C)C | 36.4% |
| COc1ccc(F)c(CN2CCCC(CO)(Cc3cccc(Cl)c3)C2)c1 (centres undefined) | 31% |
| C#Cc1ccc(CN2CCC(C(=O)Nc3ccc(Oc4ccccc4)nc3)CC2)cc1 | -2.94% |
| O=C(C1CCC1)N1CCC(Cc2ccc(C(F)(F)F)cc2)CC1 | 83.6% (active) |
| COc1ccc(NC(=O)CNS(=O)(=O)c2cnn(C)c2)cc1Cl | 85.8% (active) |
| O=C(O)c1cc(O)c2c(c1)C(=O)c1cc(O)cc(O)c1C2=O | 91.8% (active) |
| N#CC(c1ccccc1)c1cnn(-c2ccccc2)c(=O)c1Cl (centres undefined) | 101% (active) |
| COc1ccc(NC(=O)CSc2nc(CC(=O)NCCC3=CCCCC3)cs2)cc1 | 86.3% (active) |
| CCC1CCCCN1S(=O)(=O)c1ccc(C(=O)Nc2nnc(CSC)o2)cc1 (centres undefined) | 99.6% (active) |
| O=C(CSc1ncnc2sc3c(c12)CCC3)N1CCCC1 | 18.6% |
| CC1=CC(=NNc2ncc(Cl)cc2Cl)CC(C)(C)C1 | -13.2% |
| COc1ccc(-c2cn3c(C(=O)Nc4nccs4)csc3n2)cc1 | 10.8% |
| CC(C)c1ccc(C2NC(=O)C(O)=C2C(=O)c2cccs2)cc1 (centres undefined) | 29% |
| CC(=O)Nc1ccc(OCc2cccc(F)c2)c(Cl)c1 | 85.1% (active) |
| O=C(COCc1ccccc1)N(Cc1ccccc1)Cc1nc2cc(Cl)ccc2o1 | -20.6% |
| Cc1noc(CN(C)C(=O)c2cc(C(C)C)no2)n1 | -37.1% |
| O=C(CCc1nnc(CCc2c[nH]c3ccccc23)o1)N1CCC(c2ccccc2Cl)C1 (centres undefined) | 33.4% |
